# D3 ag: D3 dopamine receptor (human) agonism. P35462. D3R DiscoveRx beta-arrestin cells, luminescence, 90 min. max activation, %. 410,000 tested, 0.58% active. AID 652048; in the data active means max activation above about 30%; further: 0% is about no effect
#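 Cells at 1500/well, incubated overnight, then treated with pinned compounds (dopamine as control) for 90 min at 37 degrees C. DiscoveRx reagent added for 30 - 60 minutes at room temperature; luminescence read.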
# D3 antag: D3 dopamine receptor (human) antagonism. P35462. D3R cells, DiscoveRx beta-arrestin luminescence, antagonist mode; stronger effect = lower value. max response, negative = inhibition, %. 360,000 tested, 2.5% active. AID 652054; in the data active means max response below about -50%; inconclusive means no clear call, values can overlap the other calls; further: on the % scale 0 is the no-effect control and ±100 the full control effect
#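 Cells expressing the human receptor were seeded at 1500 cells/well, incubated overnight at 37 degrees C in 5% CO2, then exposed to library compounds with dopamine controls for 90 minutes at 37 degrees C before luminescent detection.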
# GLP1R ag: GLP-1 receptor (human) agonism; HEK293 GLP-1R CRE-luciferase, luminescence, 4-6 h; cells express a hypersensitive GLP-1R form; Potency, µM (highest dose often 45.6 µM), for inactives: top-dose activation, most hits filed as activators; 380,000 tested, 0.007% active; AID 624172; further: potency means the concentration at half of the fitted maximal effect; % of control where 0% means no effect
# Target sequence (P43220 whole entry, looked up): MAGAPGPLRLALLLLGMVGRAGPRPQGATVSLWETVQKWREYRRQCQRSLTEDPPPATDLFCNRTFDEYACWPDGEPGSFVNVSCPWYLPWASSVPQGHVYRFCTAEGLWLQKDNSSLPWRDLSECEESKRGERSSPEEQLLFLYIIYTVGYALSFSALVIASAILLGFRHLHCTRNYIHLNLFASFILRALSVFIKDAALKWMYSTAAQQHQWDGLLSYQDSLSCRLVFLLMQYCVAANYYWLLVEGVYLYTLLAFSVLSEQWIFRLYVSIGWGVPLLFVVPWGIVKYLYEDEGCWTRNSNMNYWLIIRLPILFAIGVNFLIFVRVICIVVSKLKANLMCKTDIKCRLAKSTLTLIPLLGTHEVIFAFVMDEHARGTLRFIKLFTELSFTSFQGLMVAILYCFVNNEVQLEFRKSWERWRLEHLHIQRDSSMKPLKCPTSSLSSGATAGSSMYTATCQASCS
# GLP1R inv ag: acts as inverse agonist at human GLP-1 receptor. P43220. HEK293 GLP-1R CRE-luciferase, luminescence, 24 h; GLP-1R form is constitutively active. Potency, µM (series often up to 38.3 µM), inactives show at the highest dose activity change, negative = inhibition, usual class: inhibitors. 410,000 tested, 1.6% active; further: potency means the concentration at half of the fitted maximal effect; on the % scale 0 is the no-effect control and ±100 the full control effect; nearly all actives have a fitted effect of over 55% in size
#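 HEK293 cells stably co-expressing constitutively active GLP-1R and a cAMP-responsive luciferase reporter were seeded in DMEM with 10% Nu serum, given compounds after 12 h, and incubated 24 h at 37 deg C. Luminescence was then read.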
# ClpP mod: qHTS Assay for Activators of ClpP; 340,000 tested, 1.9% active; Potency, µM (titrated, usually from 57.5 µM), without a hit: at the top dose activity change, negative = active; purified B. subtilis ClpP, FRET peptide cleavage, 20 min; active means well fitted falling curve with a large enough effect; inconclusive means small, poorly fitted or top-dose-only effect; inactive means no such curve, though single readings can be large or run the other way; further: potency means the concentration at half of the fitted maximal effect; the source files actives as falling curves though it sought activators and does not explain the sign; nearly all actives have a fitted effect of over 65% in size
# Target sequence (P80244 whole entry, looked up): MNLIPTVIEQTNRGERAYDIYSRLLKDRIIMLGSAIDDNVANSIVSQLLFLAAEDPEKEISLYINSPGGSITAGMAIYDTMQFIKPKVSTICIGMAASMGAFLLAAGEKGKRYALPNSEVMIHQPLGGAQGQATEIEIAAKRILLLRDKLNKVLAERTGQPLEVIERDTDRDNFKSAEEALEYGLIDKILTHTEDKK
#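 Buffer: 100 mM Tris/HCl pH8, 100 mM KCl, 0.05% low protease BSA, 2.5% glycerol, 0.01% Tween-20. ClpP 10 microg/mL final; 20 min RT; delta FRET normalized to ADEP and DMSO controls.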
# GLP1R cytotox: cytotoxicity in counter-screen for GLP-1R inverse agonists; HEK293 cAMP-luciferase reporter cells, luminescence, 24 h; Potency, µM (series often up to 38.3 µM), for the others: at the top dose activity change, negative = inhibition, usual class: inhibitors; 410,000 tested, 0.13% active; AID 624418;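 further: loss of luciferase light is scored as toxicity; potency means the concentration at half of the fitted maximal effect; on the % scale 0 is the no-effect control and ±100 the full control effect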
#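 A 23 nL compound transfer followed 12 hours of cell culture at 37 deg C; exposure then lasted 24 hr. Luciferase assay detection reagent was dispensed and plates read for luminescence after a 12 min room-temperature wait.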
# Starred values were filed as active, the others as inactive; ? = inconclusive; · = no result given; ! = not active in a repeat; [ ] = another dose, or the depositor's remark. A selection: hits, their analogues and other compounds. The true share with any hit is near 5.7%. Unless noted, the call rests on the fitted dose curve; in most records, active means well fitted curve in the direction sought with a large enough effect; inconclusive means small, poorly fitted or top-dose-only effect, or another doubt; inactive means no such curve, though single readings can be large; an effect the other way counts as inactive or inconclusive.
SMILES,D3 ag,D3 antag,GLP1R ag,GLP1R inv ag,ClpP mod,GLP1R cytotox
CCOc1ccc(-c2cc(C(=O)N3CCN(c4cccc(C(F)(F)F)c4)CC3)c3ccccc3n2)cc1,-12.8,·,·,?,4.2%,-12.9%
O=C(O)c1nn(Cc2ccc(Cl)cc2)c2ccccc12,3.7,0.5,-0.3%,-16.0%,-9.1%,-8.9%
O=[N+]([O-])c1c(Nc2ccc(O)cc2)cc(Cl)c2nonc12,-12.8,-160.8*,-10.5%,?,-0.3%,?
C[C@]12CC[C@H]3[C@@H](CCC4=C(O)C(=O)CC[C@@H]43)[C@@H]1CC[C@@H]2OC(=O)CCC1CCCC1,3.2,·,·,·,·,·
CN(Cc1cn(-c2ccccc2)nc1-c1ccc2c(c1)OCO2)Cc1nccn1C,-1.3,3.3,5.3%,?,4.1%,?
C=CCn1c(O)c(C2=c3ccccc3=NC2=O)c2ccccc21,-23.9,-65.2*,-7.8%,?,·,?
CCN(CC)CCNC(=O)c1nn(-c2ccc(Cl)cc2)c2c1CCc1cc(OC)ccc1-2,-17.4,-7.9,-1.4%,4.47µM*,?,?
Cc1[nH]c2ccccc2c1CCN,-8.6,-2.8,-3.0%,-16.9%,-6.1%,4.3%
CN(C)C(=O)Oc1ccc(OCc2nc3ccccc3[nH]2)cc1,-4.1,-11.1,-26.9%,7.08µM*,-2.3%,15.8%
CC(C)CC(CN)CC(=O)O (stereo unspecified),·,·,7.0%,·,·,·
c1ccc(CCN2CCOCC2)cc1,·,·,·,·,1.0%,·
Cc1c(NC(=O)/C(C#N)=C/c2ccc(-c3cccc(Cl)c3)o2)c(=O)n(-c2ccccc2)n1C,-5.3,-12.0,4.5%,?,-1.8%,?
C[C@](O)(CS(=O)(=O)c1ccc(F)cc1)C(=O)Nc1ccc(C#N)c(C(F)(F)F)c1,·,·,7.8%,·,·,·
CN(C)C1(c2nnnn2-c2ccc(Cl)cc2)CCCCC1,-5.8,-20.3,8.7%,?,-1.4%,6.1%
O=[N+]([O-])c1cccc(CN2CCN(Cc3ccc(Br)cc3)CC2)c1,-6.9,-102.4*,-4.8%,?,1.7%,5.3%
CCCCNC(=O)COC(=O)c1c2c(nc3ccccc13)/C(=C/c1cccs1)CC2,68.9*,10.5,0.9%,?,-0.8%,236.3%
CC(C)Nc1nc(NCCOc2ccccc2Cl)c2sc(-c3ccccc3)cc2n1,-9.6,?,-7.6%,?,25.1µM*,?
COc1ccc(S(=O)(=O)N(CC(=O)NCc2ccccc2OC)c2ccc(C)cc2)cc1,-9.9,·,·,3.16µM*,-2.4%,-19.6%
N#CC1c2ccccc2-n2nncc2CN1Cc1cc(Cl)cc(Cl)c1 (stereo unspecified),-45.5,-109.3*,-13.0%,1.26µM*,-0.6%,?
O=c1[nH]c(=S)[nH]c(O)c1N=Nc1ccc2c(c1)OCO2,-12.0,?,-3.2%,5.7%,0.9%,10µM*
CC(=O)c1c(O)cc2c3c1OC(C)(C)C1CCC(C)(CC31)O2 (stereo unspecified),12.7,87.4,1.0%,?,-1.7%,-0.9%
CCN1CCN(c2ncnc3ccc(Br)cc23)CC1,-1.3,-65.7*,-15.8%,?,0.7%,-19.9%
O=C1CC2OCC=C3CN4CC[C@]56c7ccccc7N1C5C2[C@H]3C[C@H]46 (stereo partly specified),·,·,-4.1%,·,·,·
CN(C)C1(c2nnnn2CCOC(=O)Nc2ccc(Cl)cc2)CCCCC1,-0.4,10.3,1.9%,7.08µM*,-13.4%,-17.0%
CC(NCc1ccc(Cl)cc1)C(O)c1ccccc1 (stereo unspecified),-20.8,-104.9*,?,-1.5%,-1.5%,4.8%
SMILES,D3 ag,D3 antag,GLP1R ag,GLP1R inv ag,ClpP mod,GLP1R cytotox
C[C@@H]1CN([C@H](C)CO)C(=O)c2c(c3ccccc3n2C)-c2ccccc2CO[C@@H]1CN(C)Cc1ccc(O)cc1,4.4,1.2,-8.0%,?,-5.1%,?
S=c1[nH]nc(-c2ccco2)n1Cc1ccccc1,-2.3,-80.7*,-3.6%,14.9%,28.2µM*,-15.7%
COC(=O)C[C@]1(C(=O)OC)CN(C#N)N(c2ccc(Cl)cc2)C12c1ccccc1-c1ccccc12,-8.1,-74.5*,-4.4%,?,-5.7%,1.12µM*
Clc1ccc2c(c1)C(c1ccccc1Cl)=NCc1nnc(N3CCN(CCSc4ccccc4)CC3)n1-2,1.4,-6.2,15.0%,0.0%,-4.4%,12.6%
CN[C@H](C)Cc1ccccc1,·,·,15.4%[96 µM],·,·,·
O=C(Nc1ccc(Oc2ccccc2)cc1)c1ccc(F)c(S(=O)(=O)N2CCN(c3cccc(Cl)c3)CC2)c1,-4.5,·,·,?,-10.0%,-1.0%
CN1CCN(CC#CCOc2ccc(Cl)cc2)CC1,-15.6,-23.4,2.3%,-24.8%,-2.1%,0.2%
CCCCOc1ccccc1C1CC(=O)Nc2cc(C)c(C)cc21 (stereo unspecified),6.3,·,·,12.6µM*,-4.1%,?
O=C1C(Cl)=C(N2CCOCC2)C(=O)N1c1ccccc1F,-2.0,-21.9,-2.3%,34.2%,·,2.3%
CCc1ccc(OCC(=O)NC(NC(=S)Nc2ccccc2)C(Cl)(Cl)Cl)cc1 (stereo unspecified),-12.1,-5.4,3.6%,3.98µM*,-8.7%,?
CC(C)COP(=O)(OCC(C)C)C(Nc1ccccc1)c1ccccc1 (stereo unspecified),10.6,28.8,4.9%,11.2µM*,·,?
Clc1ccc2c(c1)C(c1ccccc1Cl)=NCc1nnc(N3CCN(CCOc4ccccc4)CC3)n1-2,54.4*,-11.3,13.4%,?,1.4%,-23.9%
Cc1[nH]c2ccccc2c1C(O)CN1CCN(c2cccc(C(F)(F)F)c2)CC1 (stereo unspecified),-9.6,-74.1*,-1.0%,?,-3.0%,?
CCCn1cc(S(=O)(=O)c2ccc(OC)cc2)c(=O)c2cc(F)c(N3CCCCCC3)cc21,-1.2,·,·,-6.5%,?,0.9%
Clc1ccc(C(Cl)(Cl)Cl)c(Cl)c1,5.3,33.2,3.5%,4.6%,1.8%,-0.1%
CCOc1ccccc1CNCCc1ccc2c(c1)OCO2,-10.5,4.7,7.2%,?,?,2.1%
C[C@]12CC[C@@H]3c4ccc(OC(=O)N(CCCl)CCCl)cc4CC[C@@H]3[C@H]1CC[C@@H]2OP(=O)(O)O,·,·,-6.4%,·,·,·
COc1cc(OC)c(OC)cc1CNC(C)C(O)c1ccccc1 (stereo unspecified),0.5,-66.6*,3.5%,1.4%,-2.8%,-4.2%
C[C@]12C=CC(=O)C=C1CC[C@@H]1[C@@H]2CC[C@]2(C)OC(=O)CC[C@@H]12,-6.9,·,·,·,·,·

# Compound activity deposited in PubChem by National Center for Advancing Translational Sciences (NCATS).
